# Screening data from PubChem.
# HCV inh: blocks hepatitis C virus. Huh7.5.1 HCVcc-Cre infection, luciferase reporter, 44 h. actives 3.4% (n = 340,000). Potency, µM (doses to about 41.8 µM), without a hit: top-dose activity change, negative = inhibition, hits mostly inhibitors
#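 Luciferase read-out (15 sec integration) after a 15 min room-temperature substrate step quantifies HCVcc-Cre infection. Cells, 1,000 per well, had compound added 4 h post-plating, then virus at ~0.5 moi, and were cultured 44 h.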
# AmpC detergent: inhibitors of E. coli AmpC beta-lactamase with detergent; P00811; AmpC hydrolysis of nitrocefin, absorbance 480 nm, 0.01% Triton; Potency, µM (top dose mostly 114 µM), for inactives: at the top dose activity change, negative = inhibition, actives largely listed as inhibitors; actives 0.041% (n = 370,000);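 further: 0% = no-compound wells and -100% = no-enzyme wells; nearly all actives have a fitted effect of over 25% in size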
# Target sequence (P00811 whole entry, looked up): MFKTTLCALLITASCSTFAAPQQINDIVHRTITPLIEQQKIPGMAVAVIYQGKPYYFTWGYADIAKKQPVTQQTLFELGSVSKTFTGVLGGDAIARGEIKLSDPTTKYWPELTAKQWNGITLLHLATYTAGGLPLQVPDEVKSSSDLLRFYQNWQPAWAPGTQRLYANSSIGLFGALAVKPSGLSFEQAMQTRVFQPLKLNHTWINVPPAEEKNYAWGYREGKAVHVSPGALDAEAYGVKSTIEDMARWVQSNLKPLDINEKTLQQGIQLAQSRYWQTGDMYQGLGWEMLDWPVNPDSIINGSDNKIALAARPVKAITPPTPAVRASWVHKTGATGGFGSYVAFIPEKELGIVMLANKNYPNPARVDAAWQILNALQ
#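 20 mM phosphate pH 7.0 + 0.01% (detergent screen) or 0.0001% Triton X-100; 5.3 nM AmpC reagent; cpd preinc 15 min RT; nitrocefin (800 uM stock) to start; A480 q20 s × 4 min; Activity was normalised to no-enzyme and no-compound control wells.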
# Pf growth 96h: P. falciparum growth inhibition at 96 hours; P. falciparum luciferase reporter growth, 96 h; Potency, µM (top dose mostly 28.7 µM), for inactives: at the top dose activity change, negative = inhibition, most hits filed as inhibitors; actives 6.9% (n = 320,000); AID 504834
#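 Erythrocytes infected with luciferase-expressing P. falciparum were dispensed at 2% hematocrit and 0.05% parasitemia (final), then incubated with compounds 96 hours at 37 C in 5% CO2. Luminescence after detection reagent addition reported growth.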
# AmpC inh no detg: blocks E. coli AmpC beta-lactamase in detergent-free assay; P00811; AmpC nitrocefin hydrolysis, absorbance 480 nm, 0.0001% Triton; Potency, µM (series often up to 57.1 µM), for inactives: top-dose activity change, negative = inhibition, hits mostly inhibitors; actives 0.52% (n = 330,000);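 further: plate controls were no compound for no effect and no enzyme for full effect; nearly all actives have a fitted effect of over 20% in size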
#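 AmpC (5.3 nM in the dispensed reagent) in 20 mM phosphate pH 7.0 with 0.01% (detergent screen) or 0.0001% Triton X-100 was preincubated with compounds for 15 min at room temperature. Nitrocefin was then added from an 800 uM solution, and hydrolysis was followed at 480 nm.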
# Pf growth 48h: P. falciparum growth inhibition at 48 hours (one generation) | P. falciparum luciferase growth in erythrocytes, 48 h | Potency, µM (titrated, usually from 28.7 µM), for inactives: at the top dose activity change, negative = inhibition, most hits filed as inhibitors | actives 5.9% (n = 310,000) | AID 504832
#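 Luminescence readout; reporter = integrated firefly luciferase in P. falciparum. RBC culture at 2% hematocrit, 0.1% parasitemia final, 37 C/5% CO2; decreased signal taken as growth inhibition.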
# AMA1 RON2 block: disrupts binding of P. falciparum AMA1 to RON2; AlphaScreen AMA1-biotinylated RON2 peptide binding; Potency, µM (highest dose often 58.2 µM), inactives show at the highest dose activity change, negative = inhibition, actives largely listed as inhibitors; actives 0.2% (n = 360,000);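 further: 0% = vehicle wells and -100% = peptide control; nearly all actives have a fitted effect of over 45% in size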
#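 AMA1 (3D7) with his tag at 25 nM final met compounds first, then biotinylated RON2 peptide at 25 nM; detection used donor plus acceptor beads, 10 µg/mL apiece, read by AlphaScreen after 30 min at room temperature.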
# The depositor's hits bear a star; ? = inconclusive; . = no result shown; [ ] = remark or other dose. Sampled rows, rich in hits. Any-hit rate of the full collection: about 11%. The call rests on the fitted dose curve; in most records, active means well fitted curve in the direction sought with a large enough effect; inconclusive means small, poorly fitted or top-dose-only effect, or another doubt; inactive means no such curve, though single readings can be large; an effect the other way counts as inactive or inconclusive. Unless noted, on the % scale 0 is the no-effect control and ±100 the full control effect; potency means the concentration at half of the fitted maximal effect.
SMILES,HCV inh,AmpC detergent,Pf growth 96h,AmpC inh no detg,Pf growth 48h,AMA1 RON2 block
O=c1oc2c(CN3CCCCC3)c(O)ccc2cc1-c1nc2ccccc2[nH]1,11%,2%,10µM*,-21%,?,8%
O=S(=O)(c1ccc(Cl)cc1)c1snnc1-c1ccccc1,13µM*,?,?,-26%,.,-11%
CS(=O)(=O)N(CCc1ccccc1)CC(=O)N1CCN(Cc2ccc3c(c2)OCO3)CC1,-20%,1%,.,.,?,5%
C/C(Cl)=C/CC1(CN2CCCC2=O)C(=O)NC(=O)NC1=O,8%,28µM*,?,3%,11%,14%
COc1ccc(N(C)S(=O)(=O)c2cccc(C(=O)NC3CCCC3)c2)cc1,?,6%,?,8%,10µM*,-2%
CCCS(=O)(=O)N1CCc2ccc(NC(=O)c3ccccc3Cl)cc2C1,-25%,?,22%,-24%,15%,1%
COc1ccc(OC)c(NC(=O)CSc2nc3ccccc3c3nc4ccccc4n23)c1,0%,?,?,-40%,0.83µM*,.
CC(Oc1ccc(F)cc1)C(=O)Nc1nc(-c2ccc(F)cc2)ns1 (stereo unspecified),.,20%,.,.,.,.
S=C(Nc1ccccc1Cl)N(Cc1ccccc1)Cc1ccccn1,10%,3%,1µM*,-42%,?,10%
COc1ccccc1NC(=O)Nc1ccc(Cc2ccncc2)cc1,-16%,?,10%,-21%[2.29 µM],20%,-2%
O=C(OCc1cc(=O)n2nc(-c3cccs3)sc2n1)c1cccc(F)c1,.,19%,.,.,.,.
Cc1ccc(N2C(=O)CSC23C(=O)N(CC(=O)NC2CCCCC2)c2ccccc23)cc1 (stereo unspecified),.,18%,.,.,.,.
NCCCn1c(C(=O)c2cc(Cl)c(N)c(Cl)c2)c2ccc([N+](=O)[O-])cc2[n+]1[O-],?,-11%,?,30%,12µM*,3%
COC(=O)c1cccc(NC(=O)c2nsc3ccccc23)c1,.,-7%,.,.,.,.
COc1cccc(C(=O)Nc2sc(C(C)C)cc2C(N)=O)c1OC,?,-14%,13µM*,65%,?,16%
COc1ccc(S(=O)(=O)N(C)CC(=O)NCc2ccccc2)cc1OC,5%,2%,43%,-5%,-8%,18%
O=C(CSc1nnc(-c2cccnc2)s1)Nc1ccccc1,-2%,7%,1%,-4%,19%,-3%
Cc1nn(CC(=O)NCc2cccc(F)c2)c(=O)c2c(C)n(-c3ccc(Cl)cc3)nc12,.,-4%,.,.,.,.
Cc1ccccc1Nc1nc(-c2cccnc2)nc2ccccc12,?,-5%,?,-22%,?,4%
Cc1cccc(S(=O)(=O)C(C#N)c2nc3ccccc3nc2N2CC(C)OC(C)C2)c1 (stereo unspecified),-7%,11%,25%,.,?,-2%
O=C(Nc1ccc(N2CCN(C(=O)c3ccco3)CC2)cc1)c1ccc([N+](=O)[O-])cc1Cl,?,-2%,?,20%,12µM*,-4%
Cc1ccccc1CN1CCC(n2nccc2NC(=O)c2ccc3c(c2)OCO3)CC1,-6%,2%,9.3µM*,-31%,5%,-7%
CCC(C(=O)Nc1cc(C)ccc1C)n1c(=O)c(C(F)(F)F)nc2ccccc21 (stereo unspecified),.,-1%,.,.,.,.
Cc1ccc(S(=O)(=O)N2c3ccccc3NC(=O)C2CC(=O)Nc2ccccc2)cc1 (stereo unspecified),-7%,-19%,12µM*,-3%,?,-8%
COC(=O)C1=CNC=C(C(=O)OC)C1c1ccccc1Cl,-5%,-2%,10%,0%,-25%,36%
SMILES,HCV inh,AmpC detergent,Pf growth 96h,AmpC inh no detg,Pf growth 48h,AMA1 RON2 block
COc1cc(CNC(=O)c2cnc(SC)nc2-c2ccccc2)cc(OC)c1OC,.,-2%,.,.,.,.
COc1ccccc1-n1c(SCC(=O)NC(C)(C)C)nc(O)cc1=O,27%,-10%,35%,-16%,2.3µM*,1%
CN1CCN(c2ccc(Cl)cc2NC(=O)c2ccc(=O)n(C)n2)CC1,?,?,?,-9%[11.4 µM],-11%,2%
Cc1[nH]n(-c2ncc(-c3ccc(Cl)cc3)s2)c(=O)c1C(c1ccc(Cl)cc1)C(C#N)C#N (stereo unspecified),10%,-2%,0%,40µM*,13%,24%
CCOC(=O)C1CCN(c2c(N3CCCCCC3)c(=O)c2=O)CC1,9%,-15%,10µM*,-16%,12%,5%
C=CC[C@H](CC(=O)N(CCO)Cc1ccccc1)C(=O)N[C@H](COC(=O)[C@H](CC=C)CC(=O)OC(C)(C)C)Cc1c[nH]c2ccccc12,25µM*,.,.,116%,.,-22%
O=C(Cn1c(-c2cccs2)cc2cc(Cl)ccc21)N1CCCCC1,.,-1%,.,.,.,.
CN(Cc1ccccc1)C(=O)CCNS(=O)(=O)c1ccc2c(c1)oc(=O)n2C,0%,2%,?,-18%,-12%,-5%
COc1ccccc1N1CCN(S(=O)(=O)c2cc(C(F)(F)F)cc(C(F)(F)F)c2)CC1,6%,-4%,6.6µM*,-2%,6.6µM*,21%
COc1cc(C(CC(=O)Nc2ccc(Br)cn2)N2Cc3ccccc3C2=O)cc(OC)c1OC (stereo unspecified),.,16%,.,.,.,.
COC(=O)CN1C(=O)Nc2ccc(Br)cc2C1c1ccccc1Cl (stereo unspecified),?,-11%,.,48%,.,0%
Cc1ccc(Nc2nc(N)nc(CN3CCCCCC3)n2)c(C)c1,?,-13%,10%,-5%,?,-7%
CCCCN(CC)CCCNC(=O)c1sc2nc(C)cc(C)c2c1-n1cccc1,.,20%,.,.,.,.
COc1ccc(C2=NOC(Cn3nc(C(=O)NCc4cccc(C(F)(F)F)c4)cc3-c3ccccc3)C2)cc1 (stereo unspecified),?,-13%,4.7µM*,-35%,4.7µM*,1%
